# Compound activity (PubChem)
# Calb FLC: C. albicans growth modulation with fluconazole. growth inhibition, % (no concentration beside the values). 0.57% of 300,000 active. AID 1979. C. albicans CaCi-2 (fluconazole-resistant clinical isolate) + fluconazole, Alamar Blue growth, 48 h;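 active = growth inhibition above about 58% in most replicates, limit read from the data, passing the limit was not always enough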;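 note: all wells also contain fluconazole at 8 µg/ml as a sub-toxic cotreatment; 0% = median of DMSO wells and 100% = median of geldanamycin control wells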
# IDE cell inh: cellular human IDE inhibition | inhibition, % at 5.59 µM | AID 434962 | HEK cells, FAbetaB cleavage, fluorescence polarization | 0.41% of 320,000 active;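 active = percent inhibition above the average of all tested compounds plus 3 SD, set per screening campaign, cut at about 16% in these data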;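 note: IDE supplied by intact live HEK cells; FP after avidin binding of uncleaved biotin substrate so inhibition keeps polarization high; 0% = DMSO wells and 100% = 60 µM reference IDE inhibitor Ii1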
# TPT1 inhibitor: inhibitors of Candida albicans tRNA 2'-phosphotransferase TPT1. AID 1962. inhibition, % at 5 µM. 0.81% of 300,000 active. recombinant caTPT1, FP RNA substrate dephosphorylation;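 active = inhibition above the mean of all tested compounds plus 3 SD, set per screening campaign, cut at about 24% in these data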;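 note: plate controls were DMSO alone for no effect and ferristatin control at 100 nM for full effect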
# Rpn11 block: Rpn11 (human) deubiquitinase inhibition. human 26S proteasome, Ub4-pepOG fluorescence polarization; 20S core pre-blocked with epoxomicin. O00487. inhibition, % at 20 µM. 0.59% of 360,000 active;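 active = inhibition at 20 µM, scaled to each plate's controls, above about 33%, limit read from the data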
# Rin1 Abl inh: human Rin1-Abl interaction inhibition | 0.4% of 360,000 active | TR-FRET Rin1/Abl binding, biochemical | P00519+Q13671 | inhibition, % at 7.35 µM | AID 588664; in the data active = inhibition above about 5%, passing the limit was not always enough
# IDE act: activators of human insulin-degrading enzyme in cells. HEK cells, FAbeta-B cleavage, fluorescence polarization; 0% vehicle, 100% cell-free pure enzyme wells. activation, % at 5.96 µM. 0.073% of 340,000 active;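 active = activation above the mean of all tested compounds plus 3 SD, set per screening campaign, cut at about 17% in these data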
# Rpn11 inh conf: confirmation of human proteasome Rpn11 inhibitors; shares compounds with Rpn11 block; purified human 26S proteasome, Ub4-pepOG fluorescence polarization; proteasome pretreated with epoxomicin; inhibition, % at 20 µM; 29% of 1,900 active
# MMP-2 inh: MMP-2 (human) inhibition counter-screen; shares compounds with Rpn11 block; recombinant MMP-2, FRET peptide cleavage fluorescence; inhibition, % at 20 µM; 4% of 1,900 active; AID 602330;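 note: human MMP-2 activated beforehand with APMA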
# Thrombin inh: blocks bovine thrombin, flagging nonselective RPN11 hits | inhibition, % at 20 µM | 13% of 1,900 active | bovine thrombin cleavage of Ub4-pepOG, fluorescence polarization | shares compounds with Rpn11 block | AID 602333;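 active = mean inhibition at least 40% at 20 µM, or signal 3 deviations below plate average, so some actives read negative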;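 note: plate controls were thrombin with DMSO for no effect and buffer wells lacking thrombin for full effect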
# Target sequence (P00735 whole entry, looked up): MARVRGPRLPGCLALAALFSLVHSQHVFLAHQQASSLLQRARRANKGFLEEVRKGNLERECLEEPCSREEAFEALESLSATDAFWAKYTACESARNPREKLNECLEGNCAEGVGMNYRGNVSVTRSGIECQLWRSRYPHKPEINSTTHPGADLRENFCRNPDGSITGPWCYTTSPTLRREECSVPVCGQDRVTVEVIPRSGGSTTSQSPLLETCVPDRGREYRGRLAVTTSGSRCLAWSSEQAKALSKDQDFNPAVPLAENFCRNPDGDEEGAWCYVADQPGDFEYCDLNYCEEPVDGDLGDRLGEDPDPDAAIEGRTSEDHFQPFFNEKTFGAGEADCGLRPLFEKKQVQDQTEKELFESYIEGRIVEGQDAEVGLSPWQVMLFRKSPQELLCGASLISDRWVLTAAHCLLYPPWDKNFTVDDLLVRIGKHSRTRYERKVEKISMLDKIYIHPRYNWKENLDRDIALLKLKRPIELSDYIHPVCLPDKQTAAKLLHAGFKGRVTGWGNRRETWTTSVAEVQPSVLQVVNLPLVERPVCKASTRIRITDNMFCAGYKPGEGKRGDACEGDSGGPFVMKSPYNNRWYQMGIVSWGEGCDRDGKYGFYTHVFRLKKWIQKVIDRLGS
# Rin1 Abl conf: confirmation of inhibitors of human Rin1-Abl interaction. inhibition, % at 7.35 µM. TR-FRET Rin1-Abl binding, purified proteins. 49% of 1,300 active. shares compounds with Rin1 Abl inh. AID 602124; in the data active = inhibition above about 6.5%
# GFP quench: counter-screen for Rin1-Abl inhibitors: GFP fluorescence quenchers; inhibitors/quenchers counterscreen; shares compounds with Rin1 Abl inh; 8.5% of 1,300 active; AID 602125; inhibition, % at 6.75 µM; in the data active = inhibition above about 6.5%;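 note: ABL1-eGFP fusion protein alone without its partner RIN1-SBP; 0% = protein with vehicle and 100% = wells lacking protein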
# * hit, by the source's call; ? = inconclusive; / = not tested or not shown; + = active, no number. Hits are enriched below; roughly 2.3% of the tested compounds scored in any of these assays. Cut-off read from the data, not from the text of the source, unless noted: active = inhibition above about 40%; inactive = the rest.
SMILES,Calb FLC,IDE cell inh,TPT1 inhibitor,Rpn11 block,Rin1 Abl inh,IDE act,Rpn11 inh conf,MMP-2 inh,Thrombin inh,others
Cc1cc(C)cc(NS(=O)(=O)c2cnc(Cl)c(Cl)c2)c1,28,-5,3,52*,4,1,1,-15,10,
O=C(CSc1nc(O)cc(=O)[nH]1)N1c2ccccc2CCc2ccccc21,-6,2,-1,5,1,0,/,/,/,
COc1ccccc1NC(=O)C1=C(C)NC(=O)NC1c1ccccc1[N+](=O)[O-] (stereo not drawn),44,-3,5,52*,-4,-1,-2,-25,-23,
C[C@H](NC(=O)c1ncn2c1c(=O)[nH]c1ccc(Br)cc12)c1ccccc1,/,/,/,+,7.9*,/,5,-2,-8,Rin1 Abl conf=-22;GFP quench=0
CC(NS(=O)(=O)c1cn(C)c(=O)n(C)c1=O)c1ccccc1 (stereo not drawn),-1,2,-4,1,3,0,/,/,/,
CCc1ccc(NC(=O)C2CCN(S(=O)(=O)c3ccc4c(c3)NC(=O)C(C)S4)CC2)cc1 (stereo not drawn),7,8,6,69*,1,-6,87*,25,33,
CCOC(=O)COc1ccc(/C=C2/C(=O)NN(c3ccc(F)cc3)C2=O)cc1OC,-18,-1,-4,7,-1,4,/,/,/,
CCCS(=O)(=O)NC(=O)C1(C)CCCN(C(=O)c2ccc(F)c(Cl)c2)C1 (stereo not drawn),/,/,/,-1,17*,/,/,/,/,Rin1 Abl conf=-2;GFP quench=-2
CCN(CC)c1ccc(C=NN2CCCCCC2)cc1,/,/,/,8,33*,6,/,/,/,Rin1 Abl conf=-2;GFP quench=1
CCn1c(COc2cccc3cccnc23)nnc1SC(F)F,-1,-1,-4,-4,0,7,/,/,/,
O=C(c1ccc(Cl)cc1)N1CCC(C(=O)N2CCN(c3ncccn3)CC2)CC1,/,-3,/,0,2,6,/,/,/,
N=C1S/C(=C\c2ccc(-c3ccccc3C(=O)O)o2)C(=O)N1c1ccc2c(c1)OCO2,-1,/,/,-2,1,1,/,/,/,
CCC1(c2ccc(F)cc2)NC(=O)N(CC(=O)Nc2ccc(-c3nc4ccc(C)cc4s3)cc2)C1=O (stereo not drawn),-5,7,0,47*,-1,-2,38,8,11,
COc1ccc(Cl)cc1CNC[C@H]1O[C@@H](n2cnc3c(=O)[nH]c(N)nc32)[C@H](O)[C@@H]1O,/,/,/,3,5,/,/,/,/,
N#C/C(=C(/O)COC(=O)CSc1ccc2ccccc2c1)c1nc2ccccc2[nH]1,39,0,15,43*,1,-2,31,-48,25,
CCCCn1c(/N=C/c2ccc3c(c2)OCO3)nc2ccccc21,0,-2,-5,7,1,7,/,/,/,
O=C(N/N=C/c1cccnc1)c1cccc(S(=O)(=O)Nc2cccc(Cl)c2)c1,-18,0,2,2,0,7,/,/,/,
Cc1ccc(-n2c(-c3ccco3)nc3nc4ccccc4nc32)cc1,0,0,-2,46*,0,1,43*,-9,-15,
CC1(C(=O)NCCC#N)CCN1C(=O)Cc1ccc(-c2ccccc2)cc1 (stereo not drawn),/,/,/,-6,-4,/,/,/,/,
Cc1cc(Oc2ccc([N+](=O)[O-])cc2)nc(N2CCOCC2)n1,2,-1,-2,-1,-4,-1,/,/,/,
CCOC(=O)C1C(=O)NC(SC)=C(C#N)C1c1ccccc1F (stereo not drawn),-27,-7,-5,3,-1,3,/,/,/,
FC(F)(F)c1nc(N2CCN(c3ccccc3)CC2)nc2c1CCCCC2,0,-5,6,48*,4,5,-11,-30,-12,
CC(C)n1ncc2c(C(=O)Nc3ccc(S(N)(=O)=O)cc3)cc(C3CC3)nc21,/,-2,/,79*,-1,0,90*,-72,14,
COC(=O)C1=C(C)NC(=O)/C1=C\c1cc(C)n(-c2c(C)cccc2C)c1C,?,0,-2,58*,1,1,10,-11,-2,
O=C(CCN1C(=O)NC2(CCCC2)C1=O)Nc1ccc(-c2nc3ccccc3s2)cc1,/,13,/,53*,-4,-14,61*,34,48*,
SMILES,Calb FLC,IDE cell inh,TPT1 inhibitor,Rpn11 block,Rin1 Abl inh,IDE act,Rpn11 inh conf,MMP-2 inh,Thrombin inh,others
CCCCc1cc(=O)oc2cc(C)cc(OCC(=O)Nc3cccnc3)c12,2,4,0,70*,3,-4,18,-10,-9,
N#CCSc1ccccc1NC(=O)COc1ccc(-c2nnco2)cc1,/,5,/,40*,1,-3,15,-7,13,
N#Cc1ccccc1S(=O)(=O)N1CCN(C(=O)c2cc3c(s2)CCC3)CC1,/,/,/,-10,-1,0,/,/,/,
CCCc1c(C(=O)Nc2ccc(F)cc2C)cnn1-c1ccccc1,-11,10,-4,2,-2,4,/,/,/,
C[C@@H]1C=C(C(=O)N2CCOCC2)O[C@H](OCc2ccc(CO)cc2)C1,-12,5,-2,1,4,-4,/,/,/,
CC1(C)OC2OC3C(CNCCO)OC(c4ccccc4)OC3C2O1 (stereo not drawn),/,/,/,-9,-2,-3,/,/,/,
COc1ccc(C)cc1NS(=O)(=O)c1ccc(Cl)nc1,/,-1,/,-6,-2,0,/,/,/,
O=C(CCCN1C(=O)/C(=C/c2ccco2)SC1=S)Nc1cccc(C(=O)O)c1,12,10,12,37*,-2,2,-3,45*,0,
COc1ccc(OC)c(N(CC(=O)NN=C2CCN(C)CC2)S(=O)(=O)c2ccccc2)c1,4,-4,-2,4,-3,5,/,/,/,
Cc1ccc(S(=O)(=O)NC(C)(C)CN2CCCCC2)cc1,2,7,-3,2,1,5,/,/,/,
CC(C)(/C=N/O)N(O)C=C1C=CC(=O)C=C1,-3,-6,-4,-9,-2,7,/,/,/,
O=C(NCc1ccccc1Cl)C1CCCN1S(=O)(=O)c1ccccc1F (stereo not drawn),5,3,0,0,2,3,/,/,/,
Cc1cc(F)ccc1C(O)c1ncc(-c2cccc(F)c2)[nH]1 (stereo not drawn),/,/,/,5,1,/,/,/,/,
CCCCN(C(=O)c1cccc(-n2cccc2)c1)c1c(N)n(Cc2ccccc2)c(=O)[nH]c1=O,-3,-5,9,/,2,5,/,/,/,
